# Source: PubChem BioAssay (NCI)
# The panel holds about 83,000 compounds, 20% with a hit somewhere; the sample as a whole holds those more often.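 Compound tested at a single concentration for 48 hours in 96-well plates; a percent growth value below 10 was scored as active.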 Unmarked numbers belong to inactive results. Active and inactive are the calls of the source.
# Columns and labels:
# Assay in all cases: NCI-60 one-dose screen, 48 h (100 = growth as untreated, 0 = no growth, -100 = all killed)
# Conditions in all cases: 10 µM unless noted
# [1] = system: T-47D breast
# [2] = system: BT-549 breast
# [3] = system: MDA-MB-435 melanoma
# [4] = system: SW-620 colon
# [5] = system: MCF7 breast
# [6] = system: HCT-116 colon
# [7] = system: HCC-2998 colon
# [8] = system: KM12 colon
SMILES,growth [1],growth [2],growth [3],growth [4],growth [5],growth [6],growth [7],growth [8]
NC(=O)c1ncn2c(=O)n(CCF)nnc12,88.8%,110%,82.4%,40.4%,57.8%,47.4%,56.4%,83.5%
CCOC(=O)c1c(N)c(C#N)cn1Cc1ccc(Cl)cc1Cl,78.3%,81.8%,-7.54% (active),44.9%,59.2%,64%,73%,60.1%
O=C(CCCCCCNC(=O)C(O)(O)C(F)(F)F)Nc1ccc(Br)cc1,8.06% (active),19.5%,6.63% (active),3.78% (active),13.7%,-6.77% (active),1.89% (active),14.1%
CN1CCN(c2ccc(Nc3nc(NCCCNS(=O)(=O)c4cccc5ccccc45)c4sccc4n3)cc2)CC1,-2.47% (active),-87.3% (active),-73% (active),-0.438% (active),-20.9% (active),-73% (active),-51.4% (active),4.02% (active)
CC[C@]12C=CCN3CC[C@@]4(c5ccc(OC)cc5N(C)[C@H]4[C@@](O)(C(=O)OC)[C@@H]1OC(=O)CCN1CCc4ccccc4C1)[C@@H]32,84%,93.2%,95.6%,95.6%,82.5%,90.9%,69.5%,103%
Cn1c(SCC(=O)c2ccc(Br)cc2)nc2ccccc2c1=O,78.4%,98.9%,103%,102%,51.7%,86.1%,108%,98.7%
Cn1cc(C2=C(c3coc4cc(Br)ccc34)C(=O)NC2=O)c2ccccc21,70%,82.6%,8.23% (active),42.1%,51.2%,57.4%,104%,80.5%
CCN1CCN(c2ccc(NC(=O)Nc3ccc4c(ccn4-c4ccnc(C(=O)NC)c4)c3)cc2C(F)(F)F)CC1,90.5%,73.6%,70.4%,-56.2% (active),5.65% (active),58.6%,93.9%,36.4%
Cn1ncc2c(C(=O)c3ccc(F)cc3)nc(C(C)(C)C)nc21,102%,98.4%,97.9%,95.9%,93.6%,95.3%,103%,100%
Cn1cc(-c2nc(N)nnc2-c2c[nH]c3ccc(Br)cc23)c2cc(F)ccc21,74.8%,96.9%,50.5%,95.1%,–,100%,122%,74.7%
Cc1ccc(NC(=O)Nc2nc3ccc([N+](=O)[O-])cc3s2)cc1,-22.3% (active),-9.82% (active),-7.46% (active),8.56% (active),2.35% (active),1.1% (active),6.19% (active),-3.91% (active)
CN1CCN(c2ccc(Nc3nc(NCCNC(=O)c4ccc(F)cc4)c4sccc4n3)cc2)CC1,18.2%,56.1%,46.9%,75.2%,41%,22%,70.4%,65.4%
COc1ccc(/C=N/N=C(/c2ccccc2)c2ccc3nc(-c4ccc(Cl)cc4)[nH]c3c2)cc1,63.5%,85.7%,85%,88.3%,72%,75.4%,89.6%,75.8%
CN1CCN(c2ccc(Nc3nc(NCCNS(=O)(=O)c4ccc(Cl)cc4)c4sccc4n3)cc2)CC1,84.3%,111%,95.4%,94.7%,83.2%,58.5%,108%,93.7%
Cc1ccccc1NC(=O)Nc1nc2ccc([N+](=O)[O-])cc2s1,-10.8% (active),-2.98% (active),5.39% (active),11.6%,4.12% (active),2.44% (active),24.6%,4.18% (active)
O=C(COc1ccc(/C=C2\C(=O)Nc3ccc(F)cc32)cc1)Nc1ccccc1,97.7%,116%,98.6%,103%,–,69%,101%,97.8%

SMILES,growth [1],growth [2],growth [3],growth [4],growth [5],growth [6],growth [7],growth [8]
CC(=O)Nc1nc(C)c(-c2csc(Nc3ccccc3)n2)s1,7.07% (active),18.1%,43.3%,57.8%,–,19.7%,52.3%,41.1%
Cc1ccc(C(=O)CSc2nnc(-c3ccc(-c4ccc(Cl)cc4)nc3C)o2)cc1,92.1%,107%,103%,103%,–,98.1%,103%,97.2%
N#Cc1cnc2ccc(-c3cnc4n[nH]nc4c3)cc2c1N1CCc2cc(F)c(Cl)cc21,1.2% (active),3.78% (active),19.5%,26.8%,–,23.7%,22.5%,17.4%
O=S(=O)(Oc1ccc(-c2cn3ccsc3n2)cc1)c1cccc(C(F)(F)F)c1,103%,119%,99.5%,97.4%,90.1%,104%,120%,102%
CC(=O)c1cc(C(=O)N2c3ccccc3Sc3ccccc32)n2c1ccc1ccccc12,75.5%,52.6%,3.08% (active),41.6%,–,25.6%,87.8%,44.6%
NC1[C@H]2CN(c3cnc(C(=O)Nc4cc(F)cc5cccnc45)cn3)C[C@@H]12 (some centres not stated),32.4%,91.8%,90%,47.6%,–,10.7%,84.3%,87.4%
C#CCOc1ccccc1/C=N/Nc1nc(-c2ccc(Cl)cc2)cs1,71.9%,128%,104%,93.4%,–,90.7%,120%,91.4%
CCCCCc1ccc(S(=O)(=O)Nc2cc(-c3csc(N)n3)ccc2OC)cc1,83%,102%,107%,110%,–,95.1%,111%,99.6%
CCCCCCNC(=O)Oc1ccc(/C(=C(/C)c2ccc(Cl)cc2)c2ccc(OCCN3CCCCCC3)cc2)cc1,48.2%,101%,70%,22.4%,–,30.9%,90.7%,58.9%
CSc1ccc(C(=NNS(=O)(=O)c2ccc(C)cc2)c2ccc(Cl)cc2)cc1,89.7%,118%,106%,102%,–,98.2%,103%,97.1%
COc1ccc([C@H]2C(=O)N(c3cc(OC)c(OC)c(OC)c3)[C@@H]2c2ccc(OC)c(O)c2)cc1,90.5%,-28.2% (active),-6.94% (active),23.3%,14%,6.05% (active),13.3%,12.4%
C=C(C)[C@@H]1CC[C@]2(COCCCNCCCN)CC[C@]3(C)[C@H](CC[C@@H]4[C@@]5(C)CC[C@H](O)C(C)(C)[C@@H]5CC[C@]43C)[C@@H]12,-53.3% (active),-77.4% (active),-95.8% (active),-68.1% (active),–,-86.5% (active),-71.5% (active),-65.4% (active)
Cc1ccc(/C(N)=N/C(N)=N/c2nc3ccccc3s2)cc1,80.9%,102%,103%,107%,74%,86%,104%,64.1%
COc1ccc(/C=N/NC(=O)CSc2nc(-c3cnccn3)cc(-c3cccs3)c2C#N)cc1OC,93.9%,38%,78.9%,60.8%,53.7%,55.4%,47.3%,51.4%
CCCCCCCCCCCC(=O)NC(C)(C)C(=O)N1CCCC1C(=O)NC(C)(C)C(=O)NC(C)(C)C(=O)N1CCCC1C(=O)NC(C)(C)C(=O)NC(C)(C)C(=O)N1CCCC1C(=O)NC(C)C(=O)NCCC(=O)NC(C)C(=O)NC(C)(C)C(=O)NC(C)(C)C(=O)NC(C)(C)C(=O)NCCC(=O)NC(C)(C)C(=O)NC(C)(C)C(=O)NC(C)(C)C(=O)NC(C)C(=O)NCCC(=O)O (configuration not stated),-64.3% (active),-97.1% (active),-89.9% (active),-92.3% (active),–,-94.8% (active),-92.4% (active),-98.5% (active)
Cn1c(SCC(=O)c2ccc(F)cc2)nc2ccccc2c1=O,62.5%,97%,108%,108%,–,89.1%,104%,98.1%
